Measured values as given in PubChem BioAssay.
Inconclusive results are not listed. The source made the active and inactive calls.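 The calls were made as follows, unless noted: active = normalized viability below 100% at a tested concentration; inactive = the rest.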

Tests used:
[1] = viability loss in pontine glioma line – cell-based, SU-DIPG-XVII, MIPE5.0, CellTiter-Glo, qHTS, dose response (AID 1347060; cut-off not given, nearly all actives have AC50 up to about 26 µM;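 as to AC50: cells exposed to compound for 48 hours before viability readout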); conditions: CellTiter-Glo ATP luminescence
[2] = viability loss in pontine glioma line – cell-based, SU-DIPG-XIII, MIPE4.0, CellTiter-Glo, qHTS, dose response (AID 1347061; cut-off not given, nearly all actives have AC50 up to about 37 µM;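 also: cells exposed to compound for 48 hours before readout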); conditions: CellTiter-Glo ATP luminescence
[3] = viability loss in pontine glioma line – cell-based, SU-DIPG-XIII, MIPE5.0, CellTiter-Glo, qHTS, dose response (AID 1347064; cut-off not given, nearly all actives have AC50 up to about 23 µM;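 as to AC50: cells exposed to compound for 48 hours before the viability read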); conditions: CellTiter-Glo ATP luminescence
[4] = viability loss in pontine glioma line – cell-based, SU-DIPG-XXV, MIPE5.0, CellTiter-Glo, qHTS, dose response (AID 1347065; cut-off not given, nearly all actives have AC50 up to about 26 µM;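 also: cells exposed to compound for 48 hours before ATP readout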); conditions: CellTiter-Glo ATP luminescence
[5] = growth inhibition of DIPG cells – cell-based, MIPE4.0 library, CellTiter-Glo luminescence, qHTS (AID 1347066; cut-off not given, nearly all actives have AC50 up to about 30 µM;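 also: cells exposed to compound for 48 hours before readout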); conditions: SU-DIPG-VI viability, CellTiter-Glo ATP luminescence
[6] = compounds altering HSF1 focus formation in cells – imaging, Selleck Cancer Library (AID 1347162; in the data active = plate-normalised HSF1 focus index below about 0.46); conditions: human cells, HSF1 nuclear foci imaging, at 10 µM; SSMD: measured here: HSF1 foci SSMD mean; cell count: measured here: cell number; plate-normalised HSF1 focus index: stronger effect = lower value
[7] = drug combination growth inhibition, ovarian cancer – cell-based, oncology-focused library, rucaparib conditional, profiling panel (AID 1508598); conditions: patient-derived ovarian cancer cells, CellTiter-Glo viability, 144 h, stronger effect = lower value
[8] = viability loss with induced miR-34 in A549 – imaging, A549 dox-inducible miR-34, nuclei and caspase counts, primary screen (AID 1347080;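 active = compounds whose cell count with miR-34 switched on is under 0.7 times the count with it off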); conditions: A549 miR-34 inducible, Hoechst nuclei count, 48 h
[9] = MELAS cybrid and Rieske KO viability enhancers – cell-based, MELAS cybrids, Rieske KO mouse fibroblasts, CellTiter-Glo, primary screen (AID 1508586;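 active = mean z-score across replicates of 1.96 or higher in either the MELAS or the Rieske mutant cell line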;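 also: z relative to plate mean and SD of compound and empty wells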); conditions: low glucose
[10] = viability loss in pontine glioma line – cell-based, SU-DIPG-IV, MIPE4.0, CellTiter-Glo, qHTS, dose response (AID 1347063; cut-off not given, nearly all actives have AC50 up to about 30 µM;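 also: compound exposure lasted 48 hours before the viability readout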); conditions: CellTiter-Glo ATP luminescence
[11] = JHH-DIPG-1 glioma cell viability, MIPE5.0 library, CellTiter-Glo luminescence, qHTS (AID 1347067; cut-off not given, nearly all actives have AC50 up to about 26 µM;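 also: cells exposed to compound for 48 hours before readout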); conditions: JHH-DIPG-1 glioma viability, CellTiter-Glo ATP luminescence
[12] = growth inhibition of DIPG cells – cell-based, MIPE5.0 library, qHTS (AID 1347068; cut-off not given, nearly all actives have IC50 up to about 30 µM;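 as to IC50: cells exposed to compound for 48 hours before viability readout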); conditions: SU-DIPG-XXV viability
[13] = stronger effect = lower value, cell number ratio, induced over uninduced
[14] = measured here: relative caspase fold change +Dox/-Dox
[15] = measured here: total cells with miR-34 induction, stronger effect = lower value
[16] = measured here: total cells without miR-34 induction
[17] = MELAS cybrid survival, CellTiter-Glo 48 h, stronger effect = higher value
[18] = Rieske KO mouse fibroblast survival, CellTiter-Glo 72 h

CO[C@@H](C(=O)N1Cc2[nH]nc(NC(=O)c3ccc(N4CCN(C)CC4)cc3)c2C1)c1ccccc1
inactive: outcome [5] | plate-normalised HSF1 focus index [6] 1.1 | viability ([7]; at 0.000305 µM, OCI-C5x cells, with rucaparib 10 µM, 100% = cells with rucaparib alone) 122% | viability ([7]; at 0.00122 µM, OCI-C5x cells, with rucaparib 10 µM, 100% = cells with rucaparib alone) 113% | viability ([7]; at 0.00122 µM, OCI-C5x cells, without rucaparib) 106% | viability ([7]; at 0.00488 µM, OCI-C5x cells, without rucaparib) 104% | viability ([7]; at 1.25 µM, OCI-C5x cells, without rucaparib) 112%
6850: cell count [6]
1.91: SSMD [6]
active: AC50 [1] 0.525 µM | AC50 [2] 1.87 µM | AC50 [3] 1.05 µM | AC50 [4] 0.372 µM | viability ([7]; at 0.000305 µM, OCI-C5x cells, without rucaparib) 95% | viability ([7]; at 0.000305 µM, OCI-P5x cells, with rucaparib 20 µM, 100% = cells with rucaparib alone) 88.8% | viability ([7]; at 0.000305 µM, OCI-P5x cells, without rucaparib) 84.6% | viability ([7]; at 0.00122 µM, OCI-P5x cells, with rucaparib 20 µM, 100% = cells with rucaparib alone) 89.5% | viability ([7]; at 0.00122 µM, OCI-P5x cells, without rucaparib) 84.3% | viability ([7]; at 0.00488 µM, OCI-C5x cells, with rucaparib 10 µM, 100% = cells with rucaparib alone) 96% | viability ([7]; at 0.00488 µM, OCI-P5x cells, with rucaparib 20 µM, 100% = cells with rucaparib alone) 91.4% | viability ([7]; at 0.00488 µM, OCI-P5x cells, without rucaparib) 88.2% | viability ([7]; at 0.0195 µM, OCI-C5x cells, with rucaparib 10 µM, 100% = cells with rucaparib alone) 96.4% | viability ([7]; at 0.0195 µM, OCI-C5x cells, without rucaparib) 81% | viability ([7]; at 0.0195 µM, OCI-P5x cells, with rucaparib 20 µM, 100% = cells with rucaparib alone) 95.5% | viability ([7]; at 0.0195 µM, OCI-P5x cells, without rucaparib) 93.2% | viability ([7]; at 0.0781 µM, OCI-C5x cells, with rucaparib 10 µM, 100% = cells with rucaparib alone) 57.5% | viability ([7]; at 0.0781 µM, OCI-C5x cells, without rucaparib) 79.9% | viability ([7]; at 0.0781 µM, OCI-P5x cells, with rucaparib 20 µM, 100% = cells with rucaparib alone) 91.5% | viability ([7]; at 0.0781 µM, OCI-P5x cells, without rucaparib) 73.7% | viability ([7]; at 0.313 µM, OCI-C5x cells, with rucaparib 10 µM, 100% = cells with rucaparib alone) 66.2% | viability ([7]; at 0.313 µM, OCI-C5x cells, without rucaparib) 89.6% | viability ([7]; at 0.313 µM, OCI-P5x cells, with rucaparib 20 µM, 100% = cells with rucaparib alone) 75.2% | viability ([7]; at 0.313 µM, OCI-P5x cells, without rucaparib) 64.1% | viability ([7]; at 1.25 µM, OCI-C5x cells, with rucaparib 10 µM, 100% = cells with rucaparib alone) 84.8% | viability ([7]; at 1.25 µM, OCI-P5x cells, with rucaparib 20 µM, 100% = cells with rucaparib alone) 72.6% | viability ([7]; at 1.25 µM, OCI-P5x cells, without rucaparib) 60% | viability ([7]; at 5 µM, OCI-C5x cells, with rucaparib 10 µM, 100% = cells with rucaparib alone) 71.1% | viability ([7]; at 5 µM, OCI-C5x cells, without rucaparib) 88.4% | viability ([7]; at 5 µM, OCI-P5x cells, with rucaparib 20 µM, 100% = cells with rucaparib alone) 19.1% | viability ([7]; at 5 µM, OCI-P5x cells, without rucaparib) 17%

Clc1ccc(C2(c3ccc(-c4cn[nH]c4)cc3)CCNCC2)cc1
active: AC50 [1] 18.6 µM | AC50 [3] 14.8 µM | AC50 [4] 10.5 µM | z-score [9, 17] 5.75
2760: cell count [8, 16]
-3.02: z-score [9, 18]
inactive: outcome [2] | outcome [5] | fold change [8, 13] 0.914
2520: cell count [8, 15]
1.06: fold change [8, 14]

CC1=C(C(=O)Nc2cc3cn[nH]c3cc2F)C(c2ccc(C(F)(F)F)cc2)CC(=O)N1 (stereo not drawn)
0.78: fold change [8, 14]
0.0194: z-score [9, 18]
5040: cell count [8, 16]
inactive: outcome [1] | outcome [2] | outcome [10] | outcome [3] | outcome [11] | outcome [12] | fold change [8, 13] 1.03 | z-score [9, 17] -0.364
5210: cell count [8, 15]

COc1cc(Nc2ncc(F)c(Nc3ccc4c(n3)N(COP(=O)(O)O)C(=O)C(C)(C)O4)n2)cc(OC)c1OC
inactive: fold change [8, 13] 0.857 | plate-normalised HSF1 focus index [6] 0.825 | z-score [9, 17] -0.637
1190: cell count [8, 16]
active: AC50 [1] 1.05 µM | AC50 [2] 1.87 µM | AC50 [10] 3.32 µM | AC50 [3] 3.72 µM | AC50 [4] 3.72 µM | IC50 [12] 4.68 µM
7320: cell count [6]
-0.181: z-score [9, 18]
1024: cell count [8, 15]
0.912: fold change [8, 14]
-2.78: SSMD [6]
